# Source: PubChem (several laboratories)
# HSF1 inh: HSF1 inhibitors in luciferase reporter cells, primary screen, cell-based, NIH3T3, luminescence; NIH3T3-HGL HSE-luciferase, MG132-induced, luminescence 8 h; active compounds read low; activity change, negative = inhibition, % at 7.5 µM (by protocol); 0.77% of 300,000 active; AID 2098, 2009;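 active = more than half of replicate wells show activity change below -50%, luminescence cut by over half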;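 also: luciferase reports HSF-1 transcriptional activity via heat shock element; 0% = median of DMSO wells and -100% = zero luminescence signal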
# TLR4 MyD88 comp: inhibitors of TLR4-MyD88 association in cells, primary screen, cell-based, HeLa CL3-4, BLA complementation, FRET ratio | HeLa CL3-4 TLR4/MyD88 BLA complementation | AID 861, 2007 | 0.18% of 200,000 active | inhibition, % at 8.4 µM; in the data active = inhibition above about 25%;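 also: 0% = vehicle and 100% = reference inhibitor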
# TLR9-MyD88 block: inhibitors of TLR9-MyD88 association in cells, primary screen, cell-based, CHO, BLA complementation, fluorescence; Toll-like receptor 9 (Homo sapiens) + Myeloid differentiation primary response protein …; CCF4 FRET ratio; inhibition, % at 4.98 µM; 0.21% of 340,000 active;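 active = inhibition above the mean over all tested compounds plus 3 SD, cut at about 21% in these data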;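 also: 0% = DMSO only wells and 100% = clavulanate BLA inhibitor control wells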
# HSF1 activator: HSF-1 activators, primary screen, NIH3T3-HGL cells, MG132 stress, luminescence, single point; NIH3T3-HGL HSF-1 luciferase reporter, 8 h; 100% = twice DMSO control signal; activation, % at 9 µM; 1.7% of 300,000 active;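 active = mean replicate activation of at least 50% with a set share of replicates each reaching 50%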;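 also: 0% = median of the neutral control wells and 100% = twice that signal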
# NOD2-RIPK2 inh: NOD2-RIPK2 binding disruptors in cells, primary screen, fluorescence, CHO cells, BLA complementation | Receptor-interacting serine/threonine-protein kinase 2 (Homo sapiens), O43353 | CCF4 ratio | inhibition, % at 4.98 µM | 0.38% of 360,000 active; in the data active = inhibition above about 21%;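 also: 0% = vehicle only and 100% = reference blocker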
# Target sequence (O43353 whole entry, looked up): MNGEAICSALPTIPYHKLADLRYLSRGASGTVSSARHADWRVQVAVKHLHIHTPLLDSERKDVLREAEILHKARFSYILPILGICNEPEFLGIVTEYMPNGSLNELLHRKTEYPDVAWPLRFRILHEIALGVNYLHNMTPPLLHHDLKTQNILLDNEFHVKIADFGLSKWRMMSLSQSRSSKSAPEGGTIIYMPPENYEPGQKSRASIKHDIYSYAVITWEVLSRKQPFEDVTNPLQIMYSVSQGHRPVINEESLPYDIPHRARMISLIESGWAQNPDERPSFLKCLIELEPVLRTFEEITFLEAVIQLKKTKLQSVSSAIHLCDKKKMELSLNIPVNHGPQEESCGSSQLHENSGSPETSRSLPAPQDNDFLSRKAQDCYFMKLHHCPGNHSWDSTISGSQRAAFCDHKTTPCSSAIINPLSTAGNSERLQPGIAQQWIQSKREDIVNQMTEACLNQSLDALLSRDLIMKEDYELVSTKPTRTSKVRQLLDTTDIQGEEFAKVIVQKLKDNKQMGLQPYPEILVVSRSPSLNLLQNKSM
# * marks the source's active call; other numbers are inactive results; ? = inconclusive; / = no result given; ! = a repeat was not active. This is a sample that favours compounds with a hit; in the whole collection about 2.4% have one here.
SMILES,HSF1 inh,TLR4 MyD88 comp,TLR9-MyD88 block,HSF1 activator,NOD2-RIPK2 inh
CC(=O)c1cc2c(cc1NC(=O)CCc1c(C)nc3ncnn3c1C)OCO2,/,/,0,/,-5
C/C(=N\O)C1CCCCC1,-57*,/,/,-66,/
O=C(Nc1ccc2ccccc2c1)c1ccc(Cl)cc1Cl,13,/,4,51*,9
O=C(COc1ccc(Cl)cc1)NCCCNC(=O)c1ccccn1,30,/,0,84*,2
O=C(CCc1nc(-c2ccccc2Cl)no1)NC1CCCCC1,8,/,-1,10,-5
CCN(CC)c1ccc2cc(C(C)=O)c(=O)oc2c1,3,-5,-5,20,9
Nn1c(SCC(=O)N2CCOCC2)nnc1C1CC1,26,0,3,83*,-3
CCc1c(-c2cccc(Br)c2)ncn1Cc1cccc(-c2ccccc2)c1,/,/,/,/,-7
O=c1c2c3c(sc2nc(NCCOCCO)n1Cc1ccco1)CCCCC3,-62*,/,-11,-62,-13
O=c1[nH]c(CSc2ncnc3sccc23)nc2cc(C(F)(F)F)ccc12,1,/,2,-12,12
COc1ccc(C(=O)N/C(=C\c2cccs2)c2nc3ccccc3[nH]2)cc1OC,-60*,-9,-6,-70,8
CC(=O)Nc1ccc(-c2ccnc3c2CC(C)(C(=O)Nc2cccc(Oc4ccccc4)c2)O3)cc1 (stereo not drawn),/,/,/,/,-2
CCOC(=O)c1ccc(Nc2cnc3ccccc3n2)cc1,32,7,9,56*,2
CC1=C([N+](=O)[O-])C(c2ccccc2)C2=C(N1)c1ccccc1C2=O (stereo not drawn),38,1,6,57*,1
COc1cc(SC)ccc1C(=O)NCCOc1ccc(F)cc1,45,-12,0,68*,5
CCCc1ccc2oc(C(=O)N3CCC(COC)C3)c(C)c2c1 (stereo not drawn),33,/,16,61*,-9
Cc1c(NC(=O)Nc2ccc([N+](=O)[O-])cc2)c(=O)n(-c2ccccc2)n1C,20,/,-4,58*,-8
Cc1[nH]nc2c1C(c1cc(Br)cs1)C(C#N)=C(N)O2 (stereo not drawn),65,-20,-11,70*,5
COc1ccc2c(c1)CCc1c(C(=O)NCC(C)C)noc1-2,34,-13,-4,58*,-5
CCN(CC)CCCNC(=O)CSc1c2c(nc3cc(Cl)ccc13)CCCC2,154,16,-8,202*,1
CC1OC(CC(=O)O)CC2=C1C(=O)c1c(O)cccc1C2=O (stereo not drawn),/,/,0,/,78*
CCNC(=O)N1CCC(n2nccc2NC(=O)CCOc2ccccc2)CC1,-2,/,-6,-19,-4
Cc1ccc(C(=O)COC(=O)COc2ccccc2[N+](=O)[O-])s1,/,/,-10,/,-13
BrC(=C\c1ccccc1)/C=N/N1CCN(c2ccccc2)CC1,107,9,-3,162*,-10
COc1ccc(NC(=O)NNC(=O)c2ccc(-c3ccccc3)cc2)c(OC)c1,-23,/,5,-31,-18
SMILES,HSF1 inh,TLR4 MyD88 comp,TLR9-MyD88 block,HSF1 activator,NOD2-RIPK2 inh
COc1ccc(C(CNC(=O)CNC(=O)c2cccc(F)c2)N2CCOCC2)cc1 (stereo not drawn),/,/,-4,/,-6
COc1cccc(Nc2ncnc3sccc23)c1,24,/,-9,?,-8
COc1ccc(-c2nnc(Nc3nc4c(OC)cccc4s3)o2)cc1,-4,8,-3,6,8
CC(SCc1nc2sc3c(c2c(=O)[nH]1)CCCC3)C(=O)Nc1ccccn1 (stereo not drawn),4,/,0,-2,-7
COc1ccccc1NS(=O)(=O)c1ccc(NC(=O)c2[nH]nc(OC)c2[N+](=O)[O-])cc1,/,/,-9,/,-9
COc1ccc(NC(=O)c2c(F)cccc2Cl)cc1S(=O)(=O)N1CCOCC1,/,/,-11,/,-8
CCn1cnc2sc(C(=O)Nc3ccc4c(c3)OCO4)c(C)c2c1=O,33,3,-2,67*,4
Cc1ccc(-n2ncc3c(NCc4ccc5c(c4)OCO5)ncnc32)c(C)c1,-55*,5,-5,-62,-5
CCCNC(=O)c1cc(C2CCCN(C(=O)c3cc(F)ccc3C)C2)on1 (stereo not drawn),/,/,/,/,-8
CC(=O)C12OC(C)(C)OC1CC1C3CCC4=CC(=O)C=CC4(C)C3(F)C(O)CC12C (stereo not drawn),/,/,11,/,-4
Clc1ccc(SCc2cn3ccsc3n2)cc1,73,0,-2,111*,-5
CCN(CC)CCOc1ccc(/C(=C(/Cl)c2ccccc2)c2ccccc2)cc1,18,/,7,67*!,2
CCc1nc2ccc(C(=O)Nc3ccc(C(=O)N(C)C)cc3)cn2c1N(C)CCCc1ccccc1,/,/,/,/,4
Cc1cc(N)n(-c2nc3ccccc3s2)n1,?,5,-2,-25,-11
COc1ccc(N2CC(C(=O)Nc3nnc(C4CCCCC4)s3)CC2=O)cc1 (stereo not drawn),-62*,/,-3,-70,1
O=C(N/N=C/c1cn(-c2ccccc2)nc1-c1cc2ccccc2o1)c1ccccc1Br,40,15,-14,76*,-16
Cc1[nH]n(-c2ccccc2)c(=O)c1C(C[N+](=O)[O-])c1ccc(Br)cc1 (stereo not drawn),181,9,-6,210*,8
Nc1nnnn1/N=C/C=C/c1ccccc1,5,8,-4,7,-13
Cc1ccccc1NC(=O)C1CCCN1S(=O)(=O)c1ccccc1C(F)(F)F (stereo not drawn),/,/,12,/,3
CCN(C(=O)COC(=O)C(c1ccccc1)c1ccccc1)c1c(N)n(Cc2ccccc2)c(=O)[nH]c1=O,/,/,1,/,-2
CCc1ccc(/C=C2\Oc3cc(OC(=O)N4CCOCC4)ccc3C2=O)cc1,-76*,-3,0,-81,-9
COc1ccc(NC(=S)N(CCO)Cc2ccccc2)cc1,6,-26,-9,2,3
CCCS(=O)(=O)NC(=O)C1(C)CCN(C(=O)c2ccc(OC(F)F)cc2)C1 (stereo not drawn),/,/,/,/,-12
O=c1[nH]c(CSc2ncc(C(F)(F)F)cc2Cl)nc2ccccc12,38,-16,2,63*,0
Cc1ccc(Nc2nc(NCCCN3CCOCC3)nc(N)c2[N+](=O)[O-])cc1C,19,14,-3,30,-6
CC(C)(C)C(=O)NC(=S)N1CCc2ccccc21,-1,-20,2,0,6
Cc1ccccc1N=C1SC(CC(=O)Nc2ccc3ccccc3c2)C(=O)N1Cc1ccccn1 (stereo not drawn),19,-15,6,57*,-1
CCC1=NN(C(=O)COc2ccccc2)C(O)(c2ccncc2)C1 (stereo not drawn),13,-2,-12,11,-12
COC(=O)c1ccc2nc(NC(=O)C(C)C)sc2c1,26,-11,-12,42,5
